High-throughput results deposited in PubChem by National Center for Advancing Translational Sciences (NCATS).
VDR inh = blocks the human vitamin D receptor; VDR-SRC2-3 peptide fluorescence polarization, 2 h; Potency, µM, inactives show max response, negative = inhibition, usual class: inhibitors; 400,000 compounds, 0.93% hits; AID 504847; further: potency means the concentration at half of the fitted maximal effect
Target sequence (P11473 whole entry, looked up): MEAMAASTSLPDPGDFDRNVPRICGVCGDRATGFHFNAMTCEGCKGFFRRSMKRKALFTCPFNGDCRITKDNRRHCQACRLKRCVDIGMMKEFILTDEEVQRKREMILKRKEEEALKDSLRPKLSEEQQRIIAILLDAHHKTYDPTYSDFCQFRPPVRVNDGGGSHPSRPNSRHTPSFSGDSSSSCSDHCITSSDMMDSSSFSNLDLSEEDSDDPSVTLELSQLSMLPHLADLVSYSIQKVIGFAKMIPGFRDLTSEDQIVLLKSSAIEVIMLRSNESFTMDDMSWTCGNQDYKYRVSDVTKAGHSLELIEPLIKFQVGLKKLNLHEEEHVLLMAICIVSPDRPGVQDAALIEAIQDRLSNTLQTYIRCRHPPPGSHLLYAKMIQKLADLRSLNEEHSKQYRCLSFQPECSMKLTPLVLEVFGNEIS
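The screen uses fluorescence polarization to detect compounds that interfere with recruitment of the SRC2-3 coactivator peptide to VDR; plates are read after 2 h at room temperature.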
CCT chaperon mod = modulators of cytosolic chaperonin (CCT/TRiC) activity. purified chaperonin ATPase assay, HTRF ADP detection, 30 min. activity change, % (no concentration beside the values), hits read low. AID 651819. 360,000 compounds, 0.3% hits; in the data active means activity change below about -30%
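Enzyme 40 or 20 nM (batch-dependent) in Tris pH 7.4/KCl/MgCl2/DTT; cpd 76 uM single point; ATP 10 uM; 30 min 37 °C; Transcreener ADP HTRF detection, 30 min RT; ratio 665/615.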
Sfp inh = blocks B. subtilis Sfp PPTase activity; Q9F4F7; Biochemical Sfp PPTase activity, qHTS; Potency, µM, for inactives: largest response in the series, negative = inhibition, actives largely listed as inhibitors; 310,000 compounds, 3.5% hits; AID 1490;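 further: the enzyme is Sfp with the accession as filed and its product quenches rhodamine fluorescence; potency means the concentration at half of the fitted maximal effect; 0% = enzyme reaction without inhibitor and -100% = no enzyme wells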
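Reaction rates are the 30-min fluorescence difference (ex 525, em 598 nm) in wells containing 15 nM Sfp, 5 uM rhodamine-CoA and 12.5 uM BHQ-2-YbbR at pH 7.6 with 10 mM MgCl2.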
G9a inh = inhibitors of human histone lysine methyltransferase G9a; 350,000 compounds, 8.8% hits; G9a H3K9 monomethylation, AlphaScreen, 2 h; AID 504332; Q96KQ7; Potency, µM (doses to about 102 µM), inactives show at the highest dose activity, negative = inhibition, actives largely listed as inhibitors; further: potency means the concentration at half of the fitted maximal effect; nearly all actives have a fitted effect of over 75% in size
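G9a (20 nM) was preincubated 15 min with compound, then reacted 2 h at room temperature with 500 nM biotin-H3K9 peptide and 20 µM SAM. Monomethyl-H3K9 detected by AlphaScreen using anti-H3K9me1 antibody.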
PLK1 PBD inh = blocks phosphopeptide binding to human PLK1 polo-box domain | 360,000 compounds, 2.8% hits | P53350 | Potency, µM, without a hit: max response, negative = inhibition, hits mostly inhibitors | AID 720504 | Plk1 PBD binding of FITC phosphopeptide, fluorescence polarization; further: potency means the concentration at half of the fitted maximal effect; series mostly up to about 57 µM; nearly all actives have a fitted effect of over 65% in size
MmCpn inh = M. maripaludis TRiC chaperonin inhibition. Potency, µM (top dose mostly 76.9 µM), without a hit: top-dose activity, negative = inhibition, actives largely listed as inhibitors. 330,000 compounds, 0.031% hits. purified Mm-Cpn ATPase, ADP Transcreener TR-FRET; further: potency means the concentration at half of the fitted maximal effect; nearly all actives have a fitted effect of over 80% in size
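TR-FRET (320 nm excitation; 590 and 665 nm emission) reports ADP made from 10 uM ATP by 25 nM enzyme; compounds were preincubated 10 min, reaction run 30 min, both at 37°C.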
TbPYK confirm = confirmation of Trypanosoma brucei pyruvate kinase inhibitors | AID 720569 | Potency, µM (highest dose often 76.9 µM), without a hit: at the highest dose activity change, negative = inhibition, actives largely listed as inhibitors | shares compounds with PLK1 PBD inh | 890 compounds, 67% hits | recombinant TbPYK, Kinase-Glo ATP luminescence; further: potency means the concentration at half of the fitted maximal effect; nearly all actives have a fitted effect of over 70% in size
TbPYK ADP-Glo = inhibits T. brucei pyruvate kinase in orthogonal ADP-Glo assay; 890 compounds, 62% hits; Potency, µM (doses to about 76.9 µM), inactives show at the top dose activity change, negative = inhibition, usual class: inhibitors; shares compounds with PLK1 PBD inh; AID 720584; recombinant TbPYK, ADP-Glo luminescence, 60 min; further: potency means the concentration at half of the fitted maximal effect; nearly all actives have a fitted effect of over 75% in size
An asterisk follows results filed as active; u = inconclusive; x = not tested or not shown; [ ] = another dose, or the depositor's remark. Rows were chosen to be rich in hits. Some 10% of all compounds tested hit in one or more screens of this group. Unless noted, the call rests on the fitted dose curve; in most records, active means well fitted curve in the direction sought with a large enough effect; inconclusive means small, poorly fitted or top-dose-only effect, or another doubt; inactive means no such curve, though single readings can be large; an effect the other way counts as inactive or inconclusive. Unless noted, on the % scale 0 is the no-effect control and ±100 the full control effect.

SMILES	VDR inh	CCT chaperon mod	Sfp inh	G9a inh	PLK1 PBD inh	MmCpn inh	TbPYK confirm	TbPYK ADP-Glo
O=C1CC=C2C3CC4N(CCC45c4cc(O)c(O)cc4N1C25)CC3=CCBr (configuration not stated)	10%	-2	x	x	5.3µM*	x	7.9µM*	13µM*
Cc1ccc2c(c1)C(=O)CC1(CCC(C(C)(C)C)CC1)O2 (configuration not stated)	-3%	0	-4%	89%[59 µM]	-3%	1%	x	x
Cc1ccc(N2C(=O)NC(=O)/C(=C/c3ccc(-c4ccc(C(=O)O)c(Cl)c4)o3)C2=O)cc1	u	0	32µM*	10µM*	1.3µM*	-3%	7.1µM*	14µM*
C[N+]12CCC(CC1)C(=C(c1ccccc1)c1ccccc1)C2	-1%	-4	-10%	3.5µM*	-16%	1%	25µM*	40µM*
CN(C)S(=O)(=O)c1cc(NC(=O)C[N+]23CCN(CC2)CC3)ccc1Cl	-5%	2	9%	-3%[59 µM]	-5%	-2%	x	x
O=C(CCn1c(=O)oc2ccccc21)N1CCC2(CC1)OCCO2	8%	-3	-11%	-11%	-6%	2%	3%	-8%
NC1=N[C@H](O)[C@H]2C3O[C@]4(O)O[C@H](C(O)[C@@]2(N1)[C@@H]4O)C3(O)CO (some centres not stated)	-6%	x	6%	2%[59 µM]	x	x	x	x
CCCN1[C@@H]2C[C@@H](O)CC[C@@H]2C[C@H]1C(=O)OC	x	x	-4%	x	x	x	x	x
CN1CC=C(/C=C/c2ccc(-c3ccccc3)cc2)CC1	-18%	2	-24%	x	-9%	-1%	x	x
CC(=O)Nc1ccc(C=C2C(=O)NC(=O)NC2=O)cc1	u	-4	x	x	-29%	x	16µM*	18µM*
CN(C)c1ccc(/C=C/C=C2/C(=O)NC(=O)N(c3ccccc3)C2=O)cc1	36%	-2	45µM*	16µM*	u	-10%	25µM*	7%
O=[N+]([O-])c1cc(I)c(O)c(I)c1	u	x	11%	6%[59 µM]	x	x	x	x
O=S(=O)(c1ccc(Cl)cc1)N1CCCC1c1cccnc1 (configuration not stated)	2%	-1	-24%	25%	1%	1%	x	x
CCN(CC)c1ccc(C=C2C(=O)NC(=S)NC2=O)cc1	u	-3	3.2µM*	7.9µM*	2.7µM*	-2%	16µM*	14µM*
O=C1NC(=O)C(=Cc2cccc(OCCOc3ccccc3)c2)C(=O)N1	u	1	45µM*	35µM*	2.7µM*	-5%	u	u
CC(C)NC(=O)N1CC[C@@]2(CCCNC2)C1	-2%	x	-1%	-14%[12.7 µM]	x	x	x	x
CCN1CCN(c2ccc([N+](=O)[O-])cc2C=C2C(=O)NC(=O)NC2=O)CC1	u	2	45µM*	u	11µM*	1%	20µM*	u
CN1CC(CO)=C[C@H]2c3cccc4[nH]cc(c34)C[C@H]21	u	x	-30%	x	x	x	x	x
CCn1c(O)c(C=NCc2ccccc2)c(=O)[nH]c1=S	-1%	-3	5%	u	5%	-4%	x	x
Cc1[nH]cnc1CCN	x	x	-12%	x	x	x	x	x
CC/C=C\C/C=C\C/C=C\C/C=C\C/C=C\CCCC(=O)NC(C)C(=O)O (configuration not stated)	u	x	-11%	x	x	x	x	x
Cc1ccc(C)c(CN2C(=O)c3ccccc3S(=O)(=O)c3ccc(C(=O)N4CCCCCC4)cc32)c1	u	x	x	-10%[59 µM]	x	x	x	x
